Screens: PubChem BioAssay, National Center for Advancing Translational Sciences (NCATS)
ATXN2 expr inh: reduces ATXN2 reporter expression in HEK-293 cells; HEK-293 ATXN2-luciferase reporter, luminescence, 24 h; Potency, µM (top dose mostly 57 µM), for the others: top-dose activity change, negative = inhibition, usual class: inhibitors; hit rate 0.72% among 360,000; AID 1745845; note: potency is the fitted concentration of half-maximal effect; % is set by controls: 0 for no effect and ±100 for the full control effect; nearly all actives have a fitted effect of over 55% in size
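ATXN2-luciferase reporter cells (luciferase flanked by upstream and downstream ATXN2 gene portions) were treated 24 h at 37 °C with compounds at up to 57 uM. SteadyGlo luminescence gave expression; GF-AFC fluorescence gave viability.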
HepG2 viability: HepG2 cytotoxicity, counter-screen for TGF-b inhibitors; Potency, µM (titrated, usually from 46.1 µM), inactives show at the top dose activity change, negative = cytotoxicity, hits mostly cytotoxic; AID 588856; hit rate 0.76% among 410,000; HepG2 CAGA-GFP viability, ATP luminescence, 18 h; note: potency is the fitted concentration of half-maximal effect
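CellTiter-Glo luminescence gave cytotoxicity after 18 hours at 37 degrees C. The cells were HepG2 CAGA-GFP in 1% FBS DMEM, stimulated with 500 pg/mL TGF-beta after compound addition. %Activity was normalised to no-cell wells (complete cell-killing) and DMSO (no toxicity), and curves were fitted and classified.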
TGFb SMAD3 inh: blocks TGF-b signaling; hit rate 1.2% among 410,000; AID 588855; HepG2 CAGA-GFP TGF-b/SMAD3 reporter, GFP fluorescence, 18 h; TGF-beta stimulated, 500 pg/mL final; Potency, µM (highest dose often 46.1 µM), for the others: at the highest dose activity, negative = inhibition, usual class: inhibitors; note: potency is the fitted concentration of half-maximal effect; % is set by controls: 0 for no effect and ±100 for the full control effect; nearly all actives have a fitted effect of over 65% in size
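HEPG2 CAGA-GFP reporter cells (1000/well, DMEM with 1% FBS) received compounds, then recombinant TGF-beta at 500 pg/mL final for 18 hours at 37 degrees C. Per-cell GFP summed per well was normalised to unstimulated and stimulated DMSO controls before curve fitting.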
CtBP-E1A blk: inhibitors of CtBP/E1A interaction. AlphaScreen GST-E1A/His-CtBP binding, 1536-well; active compounds read low. activity change, % (no concentration beside the values). hit rate 0.49% among 340,000. AID 651724; in the data active = activity change below about -65%; inconclusive = mostly about -30% to -63%; note: % is set by controls: 0 for no effect and ±100 for the full control effect
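Protein mix (5X: 125 nM each GST-E1A, His-CtBP) was incubated with pinned compound 2 h at 37 deg C in dark, in 50 mM Tris pH 8.0 buffer with 300 mM NaCl. Glutathione donor and nickel acceptor beads followed; AlphaScreen signal read after 1 h.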
ATXN viability: reduces viability in counter-screen for ATXN expression inhibitors | S2 cells (HEK-293 line with an ATXN2-luciferase reporter) viability, CellTiter-Fluor protease fluorescence, 24 h | Potency, µM (series often up to 56.7 µM), hits mostly cytotoxic | hit rate 0.49% among 400,000 | AID 651635; note: potency is the fitted concentration of half-maximal effect; nearly all actives have a fitted effect of over 40% in size
Six1-Eya2 blk: Six1/Eya2 interaction inhibition | Q15475+O00167 | AlphaScreen GST-Six1/His-Eya2 binding, biochemical; active compounds read low | activity change, % (concentration not given with the values) | hit rate 0.56% among 360,000; in the data active = activity change below about -65%; inconclusive = mostly about -30% to -63%; note: % is set by controls: 0 for no effect and ±100 for the full control effect
Target sequence (O00167 whole entry, looked up): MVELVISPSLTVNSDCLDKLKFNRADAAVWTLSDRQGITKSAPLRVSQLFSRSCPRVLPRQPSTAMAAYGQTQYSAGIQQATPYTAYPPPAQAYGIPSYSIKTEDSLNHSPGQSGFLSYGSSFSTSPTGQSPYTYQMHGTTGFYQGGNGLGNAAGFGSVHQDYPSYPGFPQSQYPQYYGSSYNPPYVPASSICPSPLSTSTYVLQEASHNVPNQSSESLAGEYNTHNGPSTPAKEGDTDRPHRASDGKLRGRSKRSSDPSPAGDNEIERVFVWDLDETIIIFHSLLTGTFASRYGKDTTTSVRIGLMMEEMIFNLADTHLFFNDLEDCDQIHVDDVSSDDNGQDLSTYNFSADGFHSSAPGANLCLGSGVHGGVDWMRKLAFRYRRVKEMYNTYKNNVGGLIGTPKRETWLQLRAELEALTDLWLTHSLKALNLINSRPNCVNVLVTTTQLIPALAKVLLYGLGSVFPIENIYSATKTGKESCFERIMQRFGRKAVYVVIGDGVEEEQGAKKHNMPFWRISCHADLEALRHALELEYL
Target sequence (Q15475 whole entry, looked up): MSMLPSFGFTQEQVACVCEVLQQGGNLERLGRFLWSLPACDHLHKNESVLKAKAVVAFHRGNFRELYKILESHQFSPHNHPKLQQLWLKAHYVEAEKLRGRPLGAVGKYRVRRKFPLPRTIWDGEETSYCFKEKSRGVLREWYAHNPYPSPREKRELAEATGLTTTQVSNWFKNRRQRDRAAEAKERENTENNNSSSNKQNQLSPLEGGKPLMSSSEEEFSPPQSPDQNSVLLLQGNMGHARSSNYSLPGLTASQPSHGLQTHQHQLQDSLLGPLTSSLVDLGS
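GST-Six1 + His-Eya2 (5X stock: 250/500 nM); Tris pH 8.0, 300 mM NaCl, 0.05% BSA, 0.02% Tween 20; GSH donor/Ni acceptor beads; 1 h 37 °C dark; AlphaScreen readout.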
Numbers without * were called inactive; i = inactive; u = inconclusive; x = not tested or not shown; ! = not active in a repeat. In the library only some 2.8% were active in any assay of this set; here they are far more common. Unless noted, calls come from the whole dose curve; as a rule, active = well fitted curve in the direction sought with a large enough effect; inconclusive = small, poorly fitted or top-dose-only effect, or another doubt; inactive = no such curve, though single readings can be large; an effect the other way counts as inactive or inconclusive.

SMILES	ATXN2 expr inh	HepG2 viability	TGFb SMAD3 inh	CtBP-E1A blk	ATXN viability	Six1-Eya2 blk
COC1(OC)C=CC(=O)C=C1NC(=O)c1ccccc1OC(C)=O	18µM*	-4%	11µM*	x	14µM*	x
CN1CCN(c2ccccc2NC(=O)c2cc3c(s2)-c2ccccc2OC3)CC1	x	-13%	1%	-79*	i	-1
COc1ccc(Cn2c(SCc3ccc(C(=O)NC4CCCC4)cc3)nc3ccncc32)cc1	u	-59%	u	x	u	x
COc1cc(O)ccc1-c1nc2ccc(Br)cn2c1Nc1ccccc1C	x	16µM*	u	x	x	x
Cc1ccc(C(=O)N/N=C\c2cccnc2)s1	12%	-4%	14%	2	i	-2
CCC(CC)C(=O)Nc1ccc2nc(SCC(=O)N3CCCC3)sc2c1	x	-19%	0%	x	x	x
Cc1ccc(C)c(CN2CCC(CNC(=O)Nc3ccc(Br)cc3F)CC2)c1	20µM*!	-84%	u	-4	u	-2
O=C(Nc1ccc(OC(F)(F)F)cc1)C(NS(=O)(=O)c1cccc2nsnc12)c1ccccc1 (stereo not drawn)	-19%	-37%	u	x	u	x
C[C@H](c1ccccc1)N1C[C@H](COCc2ccccc2)Oc2cc(N3CC[C@H](O)C3)ccc2S1(=O)=O	0%	x	x	-18	u	-14
CCC(c1nnnn1C1CCCC1)N(Cc1cccs1)Cc1cc2cc(C)ccc2[nH]c1=O (stereo not drawn)	32µM*	-10%	3%	6	u	-9
O=C(CSc1nc(-c2ccccc2)cn1-c1ccccc1F)Nc1ccc(F)cc1	-38%	-21%	14µM*	x	u	x
Cc1[nH]c2ccccc2c1CCNC(=O)c1ccc2c(c1[N+](=O)[O-])C(=O)c1ccccc1C2=O	-10%	-34%	u	11	u	-73*
CO/N=C(\C(=O)O)c1csc(NC(=O)CCl)n1	15%	x	x	x	i	x
CC(CC(C#N)(c1ccccc1)C(C)C)N(C)C (stereo not drawn)	-6%	x	x	x	i	x
Cc1ccc(Cl)cc1N1CCN(C(=O)c2cc(S(=O)(=O)N3CCC(C)CC3)cn2C)CC1	3%	-19%	7.1µM*	x	i	x
O=C(CCCl)NCCc1ccccc1	9%	x	x	x	i	x
Cc1cc(C)cc(-c2nnc(SCC(=O)Nc3cc(C)on3)o2)c1	7%	-11%	-1%	-65*	i	u
CC(C)(C)c1ccc(C(=O)N2CCC3(CC2)CC3C(=O)NCCc2ccccn2)cc1 (stereo not drawn)	x	x	x	x	i	x
Cc1ccc(C(=O)CSc2nc3cc(C(=O)NC4CCCC4)ccc3c(=O)n2CC2CCCO2)c(C)c1 (stereo not drawn)	3%	-1%	-3%	x	i	x
O=C1CSc2ccc(C(=O)Nc3cccc(S(=O)(=O)Nc4ccc(Br)cc4)c3)cc2N1	x	16µM*	13µM*	x	u	-27
O=S(=O)(Nc1cccc(-c2cn3cccnc3n2)c1)c1ccc(-c2ccccc2)cc1	-7%	-16%	-4%	u	i	u
COc1cccc(NC(=O)Nc2nc(-c3ccc(OC)c(OC)c3)cs2)c1	3.2µM*	16µM*	11µM*	-29	8.9µM*	-19
COC(=O)CSc1nnc2n(-c3ccccc3)c(=O)c3c4c(sc3n12)COC(C(C)C)C4 (stereo not drawn)	10%	-6%	17%	x	i	x
Cc1c(NC(=S)N/N=C/c2ccc([N+](=O)[O-])cc2O)c(=O)n(-c2ccccc2)n1C	u	-16%	1%	-93*	u	-84*
CCOC(=O)c1c(-c2ccc(C)cc2)csc1NC(=O)c1ccc(N2C(=O)CCC2=O)cc1	-5%	-12%	-3%	2	i	4
SMILES	ATXN2 expr inh	HepG2 viability	TGFb SMAD3 inh	CtBP-E1A blk	ATXN viability	Six1-Eya2 blk
O=C(NCCCN1CCN(c2ccc(F)cc2)CC1)c1cc2c(s1)-c1ccccc1OC2	28µM*	-85%	u	x	u	x
C=CC[C@H](CC(=O)N(CCO)Cc1ccccc1)C(=O)NC[C@H](OC(=O)[C@@H](CC=C)Cc1ccc(F)cc1)c1ccccc1	u	-40%	u	2	25µM*	-2
Brc1cccc[n+]1CCC[n+]1ccccc1Br	x	4%	-2%	x	x	x
Cc1ncc2c(c1CNC(=O)/C=C/c1cccs1)CCN(C(=O)c1ccc3c(c1)OCCO3)C2	x	x	x	x	i	x
O=C1N/C(=N/N=C/c2ccc(O)cc2)SC1Cc1ccccc1 (stereo not drawn)	7%	-6%	-5%	-14	i	6
CCC(C)CCCCC(=O)N[C@@H](CCN)C(=O)NC(C(=O)N[C@H](CCN)C(=O)N[C@@H]1CCNC(=O)C([C@@H](C)O)NC(=O)[C@@H](CCN)NC(=O)[C@@H](CCN)NC(=O)[C@@H](CC(C)C)NC(=O)[C@H](Cc2ccccc2)NC(=O)[C@H](CCN)NC1=O)[C@@H](C)O (stereo partly drawn)	3%	x	x	x	x	x
CC1=C(C(=O)O)N2C(=O)[C@@H](NC(=O)[C@H](N)C3=CCC=CC3)[C@H]2SC1	11%	x	x	x	i	x
N#C/C(=C\c1cccc([N+](=O)[O-])c1)C(=O)NCc1ccc(Cl)cc1	24µM*	-28%	u	2	u	-5
Clc1ccc(/C=C/c2ccc3ccccc3n2)cc1Cl	x	-21%	u	x	x	x
O=C1C(=O)c2ccccc2C(O)=C1CCCCl	25µM*	2µM*	2.5µM*	-25	x	-10
CN(C)c1ccc(C(CNC(=O)Cc2ccc(Cl)cc2)N2CCOCC2)cc1 (stereo not drawn)	x	-28%	9%	x	x	x
Cc1ccc(C(=O)N/N=C/c2ccc(-c3ccccc3[N+](=O)[O-])o2)cn1	15%	-22%	2%	u	i	-69*
Nc1ccc(C(=O)OCCCc2nc3ccccc3[nH]2)cc1	9%	10µM*	5%	3	i	6
CC(=O)NC(c1cccs1)c1cc([N+](=O)[O-])c2cccnc2c1O (stereo not drawn)	13µM*	-10%	u	-87*	u	-89*
COc1ccc(Cn2c(SCc3cc(C)ccc3C)nc3cc(OC)c(OC)cc3c2=N)cc1	x	10µM*	-4%	-17	x	-17
Cc1nc2ccn(Cc3ccco3)c(=O)c2cc1C(=O)N1CCN(c2ccccc2F)CC1	x	-33%	u	x	x	x
O=C1OC2(c3ccccc31)c1cc(Br)c(O)c(Br)c1Oc1c2cc(Br)c(O)c1Br	-2%	x	x	x	i	x
CCCCN(CCCNC(=S)NCCCc1cnc[nH]1)c1ccc(Br)cn1	u	-41%	u	x	18µM*	x
COc1cc(C2CC(=O)c3c([nH]c(C(=O)OC4CCCC4)c3C)C2)cc(OC)c1OC (stereo not drawn)	-21%	-20%	u	x	32µM*	x
Cc1ccc(-n2[nH]c(=O)c(-c3ccccn3)c2C)cc1	1.8µM*	-18%	3%	-21	i	-22
